Bioassay records: PubChem BioAssay, National Center for Advancing Translational Sciences (NCATS)
D2 PAM-1: HTS Assay for Positive Allosteric Modulators of the Human D2 Dopamine Receptor: Primary Screen for Potentiators; D(2) dopamine receptor (Homo sapiens), P14416; AID 485347, 2010; potentiation, % at 10 µM; HEK293 T-REx D2, calcium flux, EC20 dopamine potentiation; hit rate 0.34% among 340,000;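 active = potentiation over 3 SD above the plate norm, cut at about 30% in these data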
Target sequence (P14416 whole entry, looked up): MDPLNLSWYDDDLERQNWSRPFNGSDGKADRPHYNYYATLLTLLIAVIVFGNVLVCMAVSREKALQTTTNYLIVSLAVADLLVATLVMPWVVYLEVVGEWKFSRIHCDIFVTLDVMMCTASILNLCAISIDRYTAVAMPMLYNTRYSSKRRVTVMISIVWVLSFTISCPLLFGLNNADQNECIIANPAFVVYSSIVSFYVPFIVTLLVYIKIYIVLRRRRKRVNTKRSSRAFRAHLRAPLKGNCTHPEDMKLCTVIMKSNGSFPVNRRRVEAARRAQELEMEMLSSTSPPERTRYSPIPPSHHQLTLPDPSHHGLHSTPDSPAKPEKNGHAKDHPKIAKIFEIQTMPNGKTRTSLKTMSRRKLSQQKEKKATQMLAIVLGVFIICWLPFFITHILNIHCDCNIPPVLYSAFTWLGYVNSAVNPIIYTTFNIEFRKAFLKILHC
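Calcium flux readout, no-wash dye, 1 read/s. Inducible HEK293 Trex D2 line, overnight 30 C. Compound alone 180 s (agonist flags), then EC20 dopamine, another 180 s to score potentiation.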
D2 ag-1: HTS Assay for Allosteric Agonists of the Human D2 Dopamine Receptor: Primary Screen for Agonists | AID 485358, 2010 | hit rate 0.53% among 340,000 | activation, % at 2 µM | D(2) dopamine receptor (Homo sapiens), P14416 | HEK293 T-REx D2 cells, calcium flux agonist mode;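 active = activation over 3 SD above normal in the single-dose calcium agonist read, cut at about 30% in these data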
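Tetracycline-induced HEK293 T-REx cells with force-coupled D2 receptor, plated overnight at 30 C, loaded with no-wash calcium dye. After a 10 s baseline, compound was pin-added and calcium flux read kinetically for 180 s; calcium rises flagged agonists.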
D2 ag-2: Beta-Arrestin HTS for Positive Allosteric Modulators of the Human D2 Dopamine Receptor: Agonists | D(2) dopamine receptor (Homo sapiens), P14416 | DiscoveRx PathHunter D2 beta-arrestin, luminescence, 90 min; 100% = 57 uM dopamine signal | activation, % (no concentration beside the values) | hit rate 0.084% among 360,000 | AID 624465, 2012; in the data active = activation above about 40%; inconclusive = between about 15% and that limit
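Agonist mode: compounds alone added to overnight-plated D2 PathHunter cells for 90 min at 37 C, with 57 uM final dopamine (EC100) defining full response. Beta-arrestin recruitment detected by chemiluminescent reagent, read after 1 h at ambient temperature.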
D2 PAM-2: Beta-Arrestin HTS for Positive Allosteric Modulators of the Human D2 Dopamine Receptor: Potentiators | AID 624464, 2012 | potentiation, % (concentration not given with the values) | D(2) dopamine receptor (Homo sapiens), P14416 | hit rate 0.23% among 360,000 | DiscoveRx D2 beta-arrestin cells, luminescence, 90 min; 100% = 57 uM dopamine signal; in the data active = potentiation above about 50%; inconclusive = mostly about 30% to 49%
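PathHunter D2 cells, attached overnight at 37 deg C, received compound in DMSO plus dopamine at EC20 (50 nM final) for 90 min at 37 deg C. Beta-arrestin recruitment was read as luminescence after 1 h with detection reagent at ambient temperature.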
D2 antag: HTS Assay for Allosteric Antagonists of the Human D2 Dopamine Receptor: Primary Screen for Antagonists; D(2) dopamine receptor (Homo sapiens), P14416; HEK293 TREx D2 cells, calcium flux, dopamine EC80; inhibition, % at 10 µM; hit rate 2% among 340,000; in the data active = inhibition above about 30%; inactive = below that, where a call was filed
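Tetracycline-induced HEK293 T-REx cells expressing D2 force-coupled to calcium signalling were dye-loaded, exposed to compound for 180 s, then challenged with an EC80 of dopamine; calcium flux was followed kinetically for a further 180 s.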
A number is an active result; n = inactive; u = inconclusive; x = no result shown. Sampled rows, rich in hits. Any-hit rate of the full collection: about 2.4%.

SMILES | D2 PAM-1 | D2 ag-1 | D2 ag-2 | D2 PAM-2 | D2 antag
Cc1ccc(S(=O)(=O)N2CCOCC2)cc1NC(=O)Cn1c(=O)ccn(Cc2ccccc2)c1=O | x | x | n | n | x
Cc1cc(Cl)ccc1OCCCC(=O)NCCCn1ccnc1 | n | n | n | n | 36
COCCn1c(-c2ccc(-c3ccccc3Cl)o2)nc2c1c(=O)[nH]c(=O)n2CC(C)C | n | n | n | n | n
COc1cc(Nc2cc(C)nc3ncnn23)cc(OC)c1OC | n | n | n | n | 32
CCn1c(CN2CCC(C)CC2)nc2cc(NC(=O)COc3ccc([N+](=O)[O-])cc3)ccc21 | n | x | x | x | x
COc1ccccc1/C=C/C(=O)Nc1nc2n(n1)C(c1ccc(F)cc1)C=C(c1ccccc1)N2 (stereo not given) | n | n | x | x | x
CCC(NC(=O)C1CCC1)c1ccc(C)cc1 (stereo not given) | n | n | n | n | 37
CCC(CC)C(=O)Nc1ccc2nc(SCC(=O)N3CCOCC3)sc2c1 | n | n | x | x | x
Cc1oc(-c2cccc(Cl)c2)nc1CN1CCC(C(=O)NCCCN2CCN(c3cccc(Cl)c3)CC2)CC1 | n | x | x | x | x
CCCn1c(CCC(=O)Nc2ccc(OCC)cc2)nc2cccnc21 | n | n | x | x | x
Cc1noc(/C=C/NCc2cccnc2)c1S(=O)(=O)N(C)CC(=O)N1CCc2ccccc21 | n | n | n | n | 57
COc1ccccc1Nc1nc(-c2sc(NC(=O)c3ccccc3)nc2C)cs1 | n | n | n | n | n
CC(C)NS(=O)(=O)c1ccc(OCC(N)=O)c(Cl)c1 | n | n | n | n | 34
CN(C)CCNC(=O)c1ccc(COCC(F)(F)F)cc1 | x | n | n | n | n
O=C(CCNC(=O)c1ccc([N+](=O)[O-])cc1)NC1CCCc2ccccc21 (stereo not given) | n | n | n | n | 32
COc1ccc(-c2noc(C3CCCN(S(=O)(=O)c4cccc(Cl)c4)C3)n2)cc1OC (stereo not given) | n | n | n | n | n
Cc1nnc(SCc2ccccc2Cl)c2cc3sccc3n12 | n | n | x | x | x
Cc1nnc(N/N=C/c2cccc(OCc3ccc(Cl)c(Cl)c3)c2)n1N | n | n | n | 74 | n
COc1ccc(CCC(=O)NCc2ccc3c(c2)CCN3C(=O)c2ccc(Cl)cc2)cc1 | n | n | x | x | x
O=C(O)CC1SC(=Nc2ccccc2)N(c2ccccc2)C1=O (stereo not given) | n | n | n | n | 42.6
O=C(CC12CC3CC(CC(C3)C1)C2)NC(=S)NCc1ccco1 | n | n | n | n | n
COc1ccccc1NS(=O)(=O)c1cccc(C(=O)NCC(c2ccco2)N2CCCC2)c1 (stereo not given) | n | n | n | n | 62.6
COc1cc(CN(C(=O)COc2ccccc2Cl)c2ccccn2)cc(OC)c1OC | n | n | x | x | x
Fc1ccc(N2CCN(C3=Nc4cccc5cccc3c45)CC2)cc1 | n | n | n | n | n
COc1ccc(OC)c(NC(=O)C2CCN(S(=O)(=O)c3c(C)noc3C)CC2)c1 | n | n | n | n | n
SMILES | D2 PAM-1 | D2 ag-1 | D2 ag-2 | D2 PAM-2 | D2 antag
O=C1CC(c2ccc(Cl)cc2)CC(O)=C1C=NCCN1CCNCC1 (stereo not given) | n | n | x | x | 53
Cc1ccc(/C=N/NC(=O)c2nn(C)cc2Cl)cc1 | n | n | n | n | n
COc1cccc2c1Oc1ncccc1N(c1ccc(C(=O)NCc3ccccc3C)s1)C2 | n | n | x | x | x
Cc1ccc(C)c(Nc2c(F)c(F)c(F)c(F)c2C(=O)O)c1 | 32 | n | n | n | n
NS(=O)(=O)c1ccc(NC(=O)Cc2cccs2)cc1 | n | n | n | n | 39
Cc1ccc2c(Cl)c(C(=O)Nc3ccc4c(c3)OCO4)sc2c1 | n | n | n | n | 34
COc1cc(OC)c(NC(=O)CCS(=O)(=O)c2ccc3c(c2)oc(=O)n3C)cc1Cl | n | n | x | x | x
COc1ccccc1N1CCN(CCCCN2C(=O)C3CCCN3C2=O)CC1 (stereo not given) | x | x | n | n | x
COc1ccccc1OCC(=O)NCC1CCCN(C(=O)c2cccc(C)c2)C1 (stereo not given) | x | x | n | n | x
Cc1cc(=O)oc2cc(OCC(=O)N3CCCC3)ccc12 | x | x | n | n | x
C[C@H](NC(=O)N1CCn2c1nc1ccccc12)C(=O)NC1CC1 | n | n | n | n | 67.1
O=C(CNC(=O)c1cccc(-n2cnnn2)c1)Nc1ccc(F)c(F)c1 | n | n | n | n | 37.8
C=Cc1ccc(Cn2c(C)c(C(=O)NCc3cccc([N+](=O)[O-])c3)sc2=O)cc1 | x | x | n | n | x
CN(CC(=O)NNC(=O)CNC(=O)c1ccccc1F)S(=O)(=O)c1ccc(Cl)cc1 | n | n | n | n | n
COc1ccc(-n2nc([N+](=O)[O-])c(=NCc3ccc4c(c3)OCO4)n2O)cc1 | n | n | u | 121.8 | n
Nc1nonc1-c1nc2ccccc2n1CC(=O)Nc1cccc(C(F)(F)F)c1 | n | n | x | x | x
COCCn1c(SCC(=O)c2c(N)n(C3CC3)c(=O)[nH]c2=O)nnc1-c1ccc(Cl)cc1 | n | n | 40 | n | n
CCOc1ccc(CN(C)CC(O)COC(c2ccc(OC)cc2)c2ccc(OC)cc2)cc1 (stereo not given) | n | n | n | n | 30
COc1cccc2sc(NC(=O)CS(=O)(=O)c3ccc(C)cc3)nc12 | n | x | x | x | x
Cc1noc(C)c1C(=O)OCC(=O)NC1CCCCC1C (stereo not given) | 37 | n | n | n | n
Cc1cccc(CSc2nc3c(c(=O)[nH]2)C(c2cccc(O)c2)CC(=O)N3)c1 (stereo not given) | n | n | x | x | x
COc1ccc(Nc2ncnc3c2cnn3-c2cc(Cl)ccc2C)cc1OC | n | x | x | x | x
O=C(CC12CC3CC(CC(C3)C1)C2)NCC(c1ccc(F)cc1)N1CCOCC1 (stereo not given) | n | n | n | n | 40.1
Cc1c(CC(=O)NC(C)C)c(=O)oc2cc3c(cc12)CCC(C)(C)O3 | n | n | n | n | n
CCc1ccc(NC(=S)NC2CCN(Cc3ccccc3)CC2)cc1 | n | n | n | n | 98
O=C(COC(=O)/C=C/c1cccs1)NC(c1ccccc1)c1ccccc1 | n | n | n | n | n
CCCC(=O)Nc1ccc2oc(-c3cncc(Br)c3)nc2c1 | n | n | n | n | 39
Cc1ccc(C)c(NC(=O)CC2NCCNC2=O)c1 (stereo not given) | n | n | x | x | x
CC1CCN(CCCCOc2ccc(F)cc2)CC1 | n | n | n | n | 44.2
CCOc1cc2[nH]c(=O)n(CCCCC(=O)N3CCCCCC3)c(=O)c2cc1OCC | 36 | n | n | n | n
